Records with an inconclusive call do not appear. Calls of active or inactive are those of the source. The calls were made as follows: active = hit-call score of the fitted dose curve at least 0.9, where 1 is the maximum; inconclusive = response in the unintended direction; inactive = score below 0.9.
Key:
[1] = biological target: Cellular tumor antigen p53 (Homo sapiens) (UniProt P04637); assay: TOX21_p53_BLA_p2_ratio: Tox21 HCT-116 p53 Agonism Beta-lactamase Assay, Ratio, Phase 2 (AID 2283592)
In short: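 Cleaved-to-uncleaved substrate ratio (460 vs 530 nm) measured in HCT116 cells with an inducible beta-lactamase reporter linked to p53 activity. Compounds incubated 16 h at 37C before 2 h room-temperature CCF4-AM loading.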

[2] = TOX21_p53_BLA_p3_viability: Viability Assessment in the Tox21 HCT-116 p53 Agonism Beta-lactamase Assay, Phase 3 (AID 2283593);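 also: cells exposed to compound for 16 h before reading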
In short: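 HCT116 cells, 4000/well, dosed 5 h after plating by pin transfer (217-fold dilution from DMSO stock) and incubated 16 h at 37C, 5% CO2. Viability read as ATP luminescence with CellTiter-Glo after 30 min at room temperature.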

[3] = TOX21_p53_BLA_p4_viability: Viability Assessment in the Tox21 HCT-116 p53 Agonism Beta-lactamase Assay, Phase 4 (AID 2283597);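 also: hits lower the luminescence signal meaning cytotoxicity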
In short: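 Viability is taken as cellular ATP: after 16 h compound exposure of HCT116 cells and a 2 h room-temperature CCF4-AM substrate step, CellTiter-Glo reagent is added and luminescence is measured 30 min later.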

[4] = biological target: Cellular tumor antigen p53 (Homo sapiens) (UniProt P04637); assay: TOX21_p53_BLA_p5_ratio: Tox21 HCT-116 p53 Agonism Beta-lactamase Assay, Ratio, Phase 5 (AID 2283599)
In short: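 HCT-116 p53-bla cells (4000/well) plated 5 h, dosed with compound (217-fold DMSO dilution) for 16 h at 37 C; CCF4-AM substrate 2 h at room temperature. Activity is the 460/530 nm emission ratio (405 nm excitation), fitted in gain-of-signal direction versus DMSO.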

[5] = biological target: Cellular tumor antigen p53 (Homo sapiens) (UniProt P04637); assay: TOX21_p53_BLA_p4_ratio: Tox21 HCT-116 p53 Agonism Beta-lactamase Assay, Ratio, Phase 4 (AID 2283601)
In short: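 HCT-116 p53 beta-lactamase reporter cells (4000/well) preincubated 5 h, then compound (217-fold dilution of DMSO stock) for 16 h at 37C. CCF4-AM substrate added 2 h at room temperature; 460/530 nm emission ratio fitted upward versus DMSO.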

[6] = TOX21_p53_BLA_p5_viability: Viability Assessment in the Tox21 HCT-116 p53 Agonism Beta-lactamase Assay, Phase 5 (AID 2283600)
In short: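 Viability is taken from cellular ATP content, measured by luciferase luminescence in the same wells after the beta-lactamase ratio read. Cells are seeded at 4000 per well and exposed to DMSO-dissolved compounds, diluted 217-fold, for 16 h.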

Measured: AC50

Chain of Cellular tumor antigen p53 (Homo sapiens) (P04637 whole entry, looked up): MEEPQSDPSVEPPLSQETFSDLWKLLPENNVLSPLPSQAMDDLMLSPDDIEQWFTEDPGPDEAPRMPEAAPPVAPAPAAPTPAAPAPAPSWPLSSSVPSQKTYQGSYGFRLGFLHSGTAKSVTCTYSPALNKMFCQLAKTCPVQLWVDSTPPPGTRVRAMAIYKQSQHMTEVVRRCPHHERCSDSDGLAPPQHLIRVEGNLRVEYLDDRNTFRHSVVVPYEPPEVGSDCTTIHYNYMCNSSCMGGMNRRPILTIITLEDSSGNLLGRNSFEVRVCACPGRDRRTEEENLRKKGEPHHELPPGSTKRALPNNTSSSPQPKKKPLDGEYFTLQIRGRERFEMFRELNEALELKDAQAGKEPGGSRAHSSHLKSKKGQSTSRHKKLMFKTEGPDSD

O=C(CCCCCCCCCCCCC1CCCC1)Nc1ccc(S(=O)(=O)c2ccc(NC(=O)CCCCCCCCCCCCC3CCCC3)cc2)cc1
inactive: [1] | [2] | [3] | [4] | [5]

O=C(C=Cc1ccc(O)c(O)c1)O[C@@H]1C[C@](O)(C(=O)O)C[C@@H](O)[C@H]1O
inactive: [1] | [2] | [3] | [4] | [5]

O=C(O)c1ccccc1Nc1cc(Cl)ccc1C(=O)O
inactive: [1] | [2] | [3] | [4] | [6] | [5]

NS(=O)(=O)c1ccc(NC(=O)CCC(=O)O)cc1
inactive: [1] | [2] | [3] | [4] | [6] | [5]

OC(CCN1CCCCC1)(c1ccccc1)c1ccccc1
inactive: [1] | [2] | [3] | [4] | [6] | [5]

Fc1ccc([C@@H]2CCNC[C@H]2COc2ccc3c(c2)OCO3)cc1
active: [3] 37.4 µM
inactive: [1] | [2] | [4] | [6] | [5]

CCCCCCCCCCCCCCC(=O)NC(CO)CCCCCCCCCCCCCC (stereo not given)
inactive: [1] | [2] | [3] | [4]

Cc1cc(-c2ccc(N=Nc3ccc4c(S(=O)(=O)O)cc(S(=O)(=O)O)c(N)c4c3O)c(C)c2)ccc1N=Nc1ccc2c(S(=O)(=O)O)cc(S(=O)(=O)O)c(N)c2c1O
inactive: [1] | [2] | [3] | [4] | [6] | [5]

Cc1cccc2sc(N)nc12
inactive: [1] | [2] | [3] | [4] | [6] | [5]

CC(=O)Nc1c(I)c(C(=O)O)c(I)c(N(C)C(C)=O)c1I
inactive: [1] | [2] | [3] | [4] | [6] | [5]

CCSc1ccc2c(c1)N(CCCN1CCN(C)CC1)c1ccccc1S2
inactive: [1] | [2] | [3] | [4] | [6] | [5]

CCCCN(CCCC)C(=S)SSC(=S)N(CCCC)CCCC
inactive: [1] | [2] | [3] | [4]

CCCCCCCCCCCCCCCCN
inactive: [1] | [2] | [3] | [4] | [6] | [5]

Oc1ccc(Cl)c2c1CCC2
inactive: [1] | [2] | [3] | [4] | [6] | [5]

CC(C)CCCC(C)N (stereo not given)
inactive: [1] | [2] | [3] | [4] | [6] | [5]

CN(Cc1ccccc1)Cc1ccccc1
inactive: [1] | [2] | [3] | [4] | [5]

COC(=O)CCCCCCCC(=O)OC
inactive: [1] | [2] | [3] | [4] | [6]

FC(F)(F)c1ccc(Cl)cc1Cl
inactive: [1] | [2] | [3] | [4] | [5]

CC(=O)OC(C(=O)c1ccccc1)c1ccccc1 (stereo not given)
inactive: [1] | [2] | [3] | [4] | [5]

CCCCCCCCCCCCCCCCCCCl
inactive: [1] | [2] | [3] | [4] | [6] | [5]

CCOc1ccc(NC(=O)OC(C)C)cc1OCC
inactive: [1] | [2] | [3] | [4] | [5]

ICCc1ccccc1
inactive: [1] | [2] | [3] | [4] | [5]

— PubChem BioAssay (EPA / NIEHS)
